An excerpt weighted towards active compounds, which were near 5.2% of everything screened.
Tau fibril ThT – inhibitors of human tau fibril formation, thioflavin T binding. AID 1460. hit rate 2.1% among 270,000. P10636. recombinant tau K18 P301L, heparin-induced fibrillization, ThT fluorescence. Potency, µM (highest dose often 57.4 µM), actives largely listed as inhibitors; also: nearly all actives have a fitted effect of over 55% in size
Target sequence (P10636 561-689 P618L limits assumed): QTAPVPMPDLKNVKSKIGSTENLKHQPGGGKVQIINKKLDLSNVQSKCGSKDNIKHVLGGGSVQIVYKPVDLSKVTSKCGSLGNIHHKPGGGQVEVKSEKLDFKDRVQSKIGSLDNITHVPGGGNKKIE
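ThT emission at 510 nm, taken 1 hr after adding 30 uM dye, quantifies aggregates formed when 20 uM heparin acts on human tau K18 P301L for 6 hr at 37 C.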
Sfp PPTase inh – blocks B. subtilis Sfp PPTase activity; Potency, µM, actives largely listed as inhibitors; hit rate 3.5% among 310,000; Q9F4F7; Biochemical Sfp PPTase activity, qHTS; AID 1490;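 also: the enzyme is Sfp with the accession as filed and its product quenches rhodamine fluorescence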
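With Hepes-Na pH 7.6 buffer containing 10 mM MgCl2, Sfp (15 nM) modified BHQ-2-YbbR (12.5 uM) using rhodamine-CoA (5 uM). Two reads 30 minutes apart at 525/598 nm yielded each well's rate.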
FBPA coupling cs – coupling enzyme interference in Giardia aldolase counter-screen; coupling enzyme system counterscreen, AmpLite Red fluorescence; activity change, negative = inhibition, % at 58.2 µM, hits read low; hit rate 0.67% among 290,000; AID 2472; in the data active = activity change below about -30%
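First, compound is pin-transferred into glyceraldehyde-3-phosphate coupling-enzyme reagent at 57.5 uM final and held 10 min at RT. Next, substrate, coupling system and AmpLite Red are added. After 20 min RT, fluorescence (525/598 nm) is read.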
Tau fibril FP – blocks human tau fibril formation measured by polarization; hit rate 0.39% among 280,000; Potency, µM (titrated, usually from 57.7 µM), usual class: inhibitors; AID 1468; K18 P301L tau heparin fibrillization, Alexa594 FP, 6 h; also: nearly all actives have a fitted effect of over 55% in size
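Steps: dispense K18 P301L tau (15 uM plus 0.24 uM Alexa 594 tracer, final) in pH 7 sodium acetate; add compound; add heparin (20 uM final); incubate 6 hr, 37 C; add ThT (30 uM final); after 1 hr ambient, read FP.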
Tau fluor cs – counter-screen for tau fibril formation inhibitors; AID 1463; hit rate 0.93% among 280,000; Potency, µM (highest dose often 57.7 µM); tau K18 P301L (four-repeat tau fragment) Alexa594 fluorescence, heparin fibrillization; also: nearly all actives have a fitted effect of over 55% in size
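Human K18 P301L tau (15 uM unlabeled plus 0.24 uM Alexa 594-labeled, final) in 100 mM sodium acetate pH 7 was mixed with compound and 20 uM heparin and incubated 6 hr at 37 C.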
A number is an active result; [ ] = another dose, or the depositor's remark. Unless noted, calls follow the shape of the dose curve; as a rule, active = well fitted curve in the direction sought with a large enough effect; inconclusive = small, poorly fitted or top-dose-only effect, or another doubt; inactive = no such curve, though single readings can be large; an effect the other way counts as inactive or inconclusive.

Screening CC1CCCCN1S(=O)(=O)c1ccc(C(=O)Nc2ccccc2-c2nc3ccccc3s2)cc1 (stereo not drawn) returned Tau fibril ThT inactive, Sfp PPTase inh inactive, FBPA coupling cs inactive, Tau fibril FP inactive and Tau fluor cs inactive.
CC(C)c1ccc(S(=O)(=O)/N=C2\C=C(NS(=O)(=O)c3ccccc3)C(=O)c3ccccc32)cc1 was read as Sfp PPTase inh inactive and FBPA coupling cs -32.
For O=C(CN1CCN(S(=O)(=O)N2CCCCCC2)CC1)Nc1cc(Cl)ccc1Cl the results were Sfp PPTase inh inactive and FBPA coupling cs inactive.
Cc1ccccc1NC(=O)c1ccc(S(=O)(=O)N2CCCC2)cc1 was read as Sfp PPTase inh inactive and FBPA coupling cs inactive.
For CCOC(=O)C1CCCN(C(=O)c2ccc3c(c2)N(Cc2ccc(Cl)cc2)C(=O)c2ccccc2S3=O)C1 (stereo not drawn) the results were Tau fibril ThT inactive, Tau fibril FP inactive and Tau fluor cs inactive.
NC(=O)COC(=O)c1ccc2noc(-c3ccccc3)c2c1 was read as Sfp PPTase inh inactive and FBPA coupling cs inactive.
For COc1ccc(-n2nnnc2C2CCN(S(=O)(=O)c3ccc(C(C)(C)C)cc3)CC2)cc1 the results were Tau fibril ThT inactive, Tau fibril FP inactive and Tau fluor cs inactive.
COc1ccc(S(=O)(=O)/N=C2\C=C(Nc3ccc(O)cc3)C(=O)c3ccccc32)cc1 was read as Sfp PPTase inh inactive and FBPA coupling cs -32.
`C/C=C\C(=O)Nc1cccc(C2=NOC3(C2)C[C@@H](C(N)=O)N(C(=O)C2(C)CC2)C3)c1` (stereo partly drawn) gave Tau fibril ThT inactive, Sfp PPTase inh inactive, FBPA coupling cs inactive, Tau fibril FP inactive and Tau fluor cs inactive.
O=C1C2C3C=CC(C3)C2C(=O)N1/N=C/c1ccc(-c2ccccc2[N+](=O)[O-])o1 (stereo not drawn) was read as Tau fibril ThT inconclusive, Sfp PPTase inh inactive, FBPA coupling cs inactive, Tau fibril FP inactive and Tau fluor cs inactive.
For CCOC(=O)NNc1ccc2nonc2c1[N+](=O)[O-] the results were Tau fibril ThT 13µM, Sfp PPTase inh 20µM, FBPA coupling cs -44, Tau fibril FP inconclusive and Tau fluor cs inactive.
Screening COc1ccc2c(C)c(CCC(=O)NCCc3ccccc3OC)c(=O)oc2c1 returned Tau fibril ThT inactive, Tau fibril FP inactive and Tau fluor cs inactive.
For Cc1nc(S/C(=C/c2ccc(-c3cccc(Cl)c3)o2)C(=O)O)n[nH]1 the results were Tau fibril ThT 2.82µM, Sfp PPTase inh 44.7µM, FBPA coupling cs inactive, Tau fibril FP inactive and Tau fluor cs inactive.
`O=S(=O)(c1ccc2nc(Nc3ccc(F)cc3)ccc2c1)N1CCCC1` gave Tau fibril ThT inconclusive, Tau fibril FP inactive and Tau fluor cs inconclusive.
For CCOC(=O)c1cc2c(=O)n3ccccc3nc2n(Cc2ccco2)c1=NC(=O)c1cccnc1 the results were Tau fibril ThT inactive, Sfp PPTase inh 35µM, FBPA coupling cs inactive, Tau fibril FP inactive and Tau fluor cs inactive.
For CCN1CCN(CCOc2cccc(Cl)c2Cl)CC1 the results were Tau fibril ThT inactive, Sfp PPTase inh 50µM, FBPA coupling cs inactive, Tau fibril FP inactive and Tau fluor cs inactive.
`CC1=C(C(=O)Nc2ccc(C)cc2C)C(c2cc(Br)ccc2F)n2ncc(C(=O)Nc3ccc(C)cc3)c2N1` (stereo not drawn) gave Tau fibril ThT inactive, Tau fibril FP inactive and Tau fluor cs inactive.
For Cc1ccc(-n2nc(C)c3c2OC(N)=C(C#N)C3c2ccc(C)o2)cc1 (stereo not drawn) the results were Tau fibril ThT 5µM, Sfp PPTase inh inconclusive, FBPA coupling cs inactive, Tau fibril FP inconclusive and Tau fluor cs inconclusive.
Screening O=C(COc1ccc(/C=C\[N+](=O)[O-])cc1)N1CCOCC1 returned Tau fibril ThT inactive, Sfp PPTase inh 40µM, FBPA coupling cs inactive, Tau fibril FP inactive and Tau fluor cs inactive.
Cc1ccnc(NC(=O)c2sc3ccccc3c2Cl)c1 was read as Tau fibril ThT inactive, Sfp PPTase inh inactive, FBPA coupling cs inactive, Tau fibril FP inactive and Tau fluor cs inactive.
COc1ccc2nc(-c3ccco3)c(-c3ccco3)nc2c1 was read as Tau fibril ThT 4.5µM, Sfp PPTase inh 7.1µM, FBPA coupling cs -32, Tau fibril FP inconclusive and Tau fluor cs 7.9µM[quencher].
CC(=O)Nc1ccc(NC2=C/C(=N/S(=O)(=O)c3cccs3)c3ccccc3C2=O)cc1 was read as Tau fibril ThT inconclusive, Sfp PPTase inh inactive, FBPA coupling cs -35, Tau fibril FP inconclusive and Tau fluor cs 5µM[quencher].
Screening CCc1ccc(NC(=O)CSc2ccc(-c3ccco3)nn2)cc1 returned Tau fibril ThT inactive, Sfp PPTase inh 35µM, FBPA coupling cs inactive, Tau fibril FP inactive and Tau fluor cs inactive.
Screening CC(/C=N/n1c(-c2ccccc2)n[nH]c1=S)=C\c1ccco1 returned Tau fibril ThT inconclusive, Sfp PPTase inh inconclusive, FBPA coupling cs inactive, Tau fibril FP inactive and Tau fluor cs inactive.
Screening CCN1C(=NCC(C)C)N[C@@H](c2ccccc2)[C@H](C(=O)OC)[C@H]1C returned Sfp PPTase inh inactive and FBPA coupling cs inactive.
`CCS(=O)(=O)N1CCc2cc(C(=O)Nc3cc(C(F)(F)F)ccc3Cl)ccc21` gave Tau fibril ThT inconclusive, Tau fibril FP inactive and Tau fluor cs inactive.
Cc1c(CC(=O)O)c(=O)oc2cc3occ(-c4ccc(F)cc4)c3cc12 was read as Sfp PPTase inh 40µM and FBPA coupling cs inactive.
For COc1ccc(OC)c2c1C(=O)c1ccccc1C2=O the results were Tau fibril ThT 35µM, Sfp PPTase inh 40µM, FBPA coupling cs inactive, Tau fibril FP inconclusive and Tau fluor cs inactive.
Cc1ccc(C)c(Nc2cc(C(=O)NC3CCCCC3)c3ccccc3n2)c1 was read as Tau fibril ThT inactive, Tau fibril FP inactive and Tau fluor cs inactive.
Screening CCC(C)(C)n1nnnc1C(c1cc2cc(OC)ccc2[nH]c1=O)N1CCc2ccccc21 (stereo not drawn) returned Tau fibril ThT inconclusive, Sfp PPTase inh inactive, FBPA coupling cs inactive, Tau fibril FP inactive and Tau fluor cs inactive.
For COc1ccc(C(=O)c2oc3ccc(OC)cc3c2N)cc1 the results were Tau fibril ThT 11µM, Sfp PPTase inh inactive, FBPA coupling cs inactive, Tau fibril FP inactive and Tau fluor cs 14µM[quencher].
Screening CCOC(=O)c1c(NC(=O)c2ccc(Br)cc2)sc2c1CCCC2 returned Tau fibril ThT inconclusive, Tau fibril FP inconclusive and Tau fluor cs inactive.
For Nc1nc(-c2ccco2)cs1 the results were Tau fibril ThT inconclusive, Sfp PPTase inh 50µM, FBPA coupling cs inactive, Tau fibril FP inactive and Tau fluor cs inactive.
For Cc1cc(-c2nc3ncccc3o2)ccc1NC(=O)COc1cc(C)c(Cl)c(C)c1 the results were Tau fibril ThT inconclusive, Tau fibril FP inactive and Tau fluor cs inactive.
Screening CC(/C=C/c1ccc(N(C)C)cc1)=N/N=C1/NC(=O)CC(C(=O)Nc2ccc(Cl)cc2)S1 (stereo not drawn) returned Tau fibril ThT 7.9µM, Sfp PPTase inh inactive, FBPA coupling cs inactive, Tau fibril FP inactive and Tau fluor cs 8.9µM[quencher].
For COc1cccc(/C=N/NC(=O)c2cc3cc([N+](=O)[O-])ccc3s2)c1O the results were Tau fibril ThT 2.2µM, Sfp PPTase inh inconclusive, FBPA coupling cs inactive, Tau fibril FP inactive and Tau fluor cs inconclusive.
